Test results published in the supplement of paper PMC10732440.
± gives the standard deviation of the averaged measurements.

Each molecule was assayed on Caenorhabditis elegans N2 infected with Nematocida parisii ERTm1 (assay: progeny production relative to DMSO uninfected control; higher = more progeny despite microsporidia infection (inhibition of infection with low host toxicity)). Conditions: infection time 6 days; 40 µM.
Description: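 Bleach-synchronised C. elegans N2 L1 larvae (100 per well) were grown in 96-well plates in K-medium with 5x E. coli OP50 and 15,000 N. parisii spores/uL, plus Pandemic Response Box compound at 100 uM or 40 uM (1% DMSO), for 6 days at 21 C with shaking. Worms were stained with Rose Bengal, scanned on a flatbed scanner and counted with WorMachine. Progeny production is given as % of the DMSO uninfected control (triplicate wells), so higher values mean the compound restores progeny despite infection.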

| SMILES | progeny production [%] |
| --- | --- |
| Cc1cc(CCCOc2c(C)cc(-c3noc(C(F)(F)F)n3)cc2C)on1 | 1.93 ± 0.29 |
| CC[C@@]1(O)C(=O)OCc2c1cc1n(c2=O)Cc2cc3c(CN(C)C)c(O)ccc3nc2-1 | 7.48 ± 1.6 |
| CCNC(=O)Nc1cn2c(-c3ncc(CC)cn3)cc(-c3cccnc3)cc2n1 | 3.09 ± 1.5 |
| Nc1nc(=O)[nH]cc1F | 5.01 ± 1.2 |
| O=c1nc(N2CCN(CC3CCCCC3)CC2)sc2c([N+](=O)[O-])cc(C(F)(F)F)cc12 | 4.77 ± 2.5 |
| O=C(c1cc(O)nc2ccccc12)N1CCN(c2ccccc2)CC1 | 5.44 ± 4.1 |
| CN(C)CCCNC(=O)c1ccc(-c2cc(O)c3ncccc3c2)cc1 | 5.74 ± 3.9 |
| O=C(N[C@H](CCS)C(=O)N[C@H](Cc1ccccc1)C(=O)O)c1cc2ccccc2[nH]1 | 6.68 ± 3.5 |
| Cn1cncc1[C@@](N)(c1ccc(Cl)cc1)c1ccc2c(c1)c(-c1cccc(Cl)c1)cc(=O)n2C | 2.71 ± 0.38 |
| CCc1cc(CCC(=O)Nc2ccccc2O)c(O)nc1C | 4.5 ± 1.7 |
| COc1ccc(C2=CC(c3c(F)cccc3Cl)n3ncnc3N2)cc1 (stereo not given) | 3.01 ± 1.9 |
| O=C(O)CCNC(=O)c1ccccc1 | 13 ± 12 |
| NCc1ccc(S(N)(=O)=O)cc1 | 5.64 ± 3.5 |
| CCC(C)n1ncn(-c2ccc(N3CCN(c4ccc(OCC5COC(Cn6cncn6)(c6ccc(Cl)cc6Cl)O5)cc4)CC3)cc2)c1=O (stereo not given) | 4.85 ± 1.2 |
| Nc1ccc2oc(=O)ccc2c1I | 3.87 ± 2.3 |
| O=C(NNC(=S)Nc1ccc(Cl)cc1)c1ccncc1 | 2.76 ± 1.4 |
| Cc1[nH]c2ccccc2c1CC(=O)N[C@@H](Cc1ccccc1)C(=O)N(C)c1ccccc1 | 4.28 ± 2.4 |
| CC(C)(C)NC(=O)N[C@H](C(=O)N1C[C@H]2[C@@H]([C@H]1C(=O)NC(CC1CCC1)C(=O)C(N)=O)C2(C)C)C(C)(C)C (stereo not given in full) | 3.73 ± 0.22 |
| Nc1nc2c(Cc3cccnc3)c[nH]c2c(=O)[nH]1 | 5.79 ± 0.11 |
| CCCCN1C[C@H](O)[C@@H](O)[C@H](O)[C@H]1CO | 4.97 ± 3.5 |

Same assay, conditions: infection time 6 days; 100 µM

| SMILES | progeny production [%] |
| --- | --- |
| Cc1cc(CCCOc2c(C)cc(-c3noc(C(F)(F)F)n3)cc2C)on1 | 15.4 ± 3.2 |
| CC[C@@]1(O)C(=O)OCc2c1cc1n(c2=O)Cc2cc3c(CN(C)C)c(O)ccc3nc2-1 | 10 ± 2.5 |
| CCNC(=O)Nc1cn2c(-c3ncc(CC)cn3)cc(-c3cccnc3)cc2n1 | 6.08 ± 4.7 |
| Nc1nc(=O)[nH]cc1F | 23.7 ± 7.4 |
| O=c1nc(N2CCN(CC3CCCCC3)CC2)sc2c([N+](=O)[O-])cc(C(F)(F)F)cc12 | 9.3 ± 5.1 |
| O=C(c1cc(O)nc2ccccc12)N1CCN(c2ccccc2)CC1 | 9.85 ± 7.2 |
| CN(C)CCCNC(=O)c1ccc(-c2cc(O)c3ncccc3c2)cc1 | 10.5 ± 6.4 |
| O=C(N[C@H](CCS)C(=O)N[C@H](Cc1ccccc1)C(=O)O)c1cc2ccccc2[nH]1 | 11.3 ± 6.7 |
| Cn1cncc1[C@@](N)(c1ccc(Cl)cc1)c1ccc2c(c1)c(-c1cccc(Cl)c1)cc(=O)n2C | 8.73 ± 2.4 |
| CCc1cc(CCC(=O)Nc2ccccc2O)c(O)nc1C | 9.45 ± 3.1 |
| COc1ccc(C2=CC(c3c(F)cccc3Cl)n3ncnc3N2)cc1 (stereo not given) | 8.48 ± 5.9 |
| O=C(O)CCNC(=O)c1ccccc1 | 16.4 ± 8.7 |
| NCc1ccc(S(N)(=O)=O)cc1 | 7.3 ± 1.6 |
| CCC(C)n1ncn(-c2ccc(N3CCN(c4ccc(OCC5COC(Cn6cncn6)(c6ccc(Cl)cc6Cl)O5)cc4)CC3)cc2)c1=O (stereo not given) | 22.8 ± 5.2 |
| Nc1ccc2oc(=O)ccc2c1I | 7.24 ± 3.6 |
| O=C(NNC(=S)Nc1ccc(Cl)cc1)c1ccncc1 | 18.4 ± 12 |
| Cc1[nH]c2ccccc2c1CC(=O)N[C@@H](Cc1ccccc1)C(=O)N(C)c1ccccc1 | 17.6 ± 9.7 |
| CC(C)(C)NC(=O)N[C@H](C(=O)N1C[C@H]2[C@@H]([C@H]1C(=O)NC(CC1CCC1)C(=O)C(N)=O)C2(C)C)C(C)(C)C (stereo not given in full) | 7.69 ± 4.1 |
| Nc1nc2c(Cc3cccnc3)c[nH]c2c(=O)[nH]1 | 16.4 ± 9.7 |
| CCCCN1C[C@H](O)[C@@H](O)[C@H](O)[C@H]1CO | 13.9 ± 3.7 |
